Laboratory results reported in PubChem BioAssay (NCI).
The panel holds about 79,000 compounds, 15% with a hit somewhere; the sample as a whole holds those more often. Unmarked numbers belong to inactive results. Activity calls are given as the source filed them. Rule as the data show it: active = growth inhibition above about 70%; inactive = the rest.

How the values were obtained:
[1] = NCI Yeast Anticancer Drug Screen. Data for the rad50 strain (AID 155);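 also: 0% = growth of vehicle-only cultures of the same strain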; conditions: S. cerevisiae rad50 strain growth inhibition; at 50.0 µM; stronger effect = higher value
In short: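 Yeast carrying a defined DNA repair defect were exposed to test compounds, and growth was compared with vehicle-treated controls to give percent inhibition.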

[2] = NCI Yeast Anticancer Drug Screen. Data for the mec2-1 strain (AID 157); conditions: S. cerevisiae mec2-1 strain, at 50.0 µM, stronger effect = higher value
In short: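 Test agents were screened against the mec2-1 yeast strain, with defined DNA repair or cell cycle alteration. Growth was scored as inhibition against vehicle-only controls.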

[3] = NCI Yeast Anticancer Drug Screen. Data for the sgs1 mgt1 strain (AID 161);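 also: 0% = growth of cultures given vehicle only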; conditions: S. cerevisiae sgs1 mgt1 strain, at 50.0 µM, stronger effect = higher value
In short: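 Genetically altered yeast, compound exposure, growth inhibition relative to vehicle.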

[4] = NCI Yeast Anticancer Drug Screen. Data for the cln2 rad14 strain (AID 165);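 also: 0% = growth equal to vehicle treated cultures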; conditions: S. cerevisiae cln2 rad14 strain, at 50.0 µM, stronger effect = higher value
In short: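 Growth of compound-exposed yeast (cln2 rad14 genotype) measured and expressed as inhibition relative to vehicle.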

[5] = NCI Yeast Anticancer Drug Screen. Data for the bub3 strain (AID 167); conditions: S. cerevisiae bub3 mutant strain, at 50.0 µM, stronger effect = higher value
In short: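 Compounds were applied to a genetically altered yeast strain carrying a cell-cycle control defect. Growth inhibition was scored against vehicle-treated controls.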

[6] = NCI Yeast Anticancer Drug Screen. Data for the mlh1 rad18 strain (AID 175); conditions: S. cerevisiae mlh1 rad18 strain growth inhibition; at 50.0 µM; stronger effect = higher value
In short: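 In this whole-cell yeast screen, a strain with altered DNA damage repair is challenged with compound, and its growth is measured against matched vehicle-treated controls.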

| Structure (SMILES) | growth inhibition [1] | growth inhibition [2] | growth inhibition [3] | growth inhibition [4] | growth inhibition [5] | growth inhibition [6] |
| --- | --- | --- | --- | --- | --- | --- |
| C=CCc1cc(OC)c2c(c1)C(OC)CC(c1ccc(OC)c(OC)c1)O2 (centres undefined) | -3.7% | -34.3% | -6.05% | 12.6% | -12.7% | -17.9% |
| COC1=Cc2nc3ccccc3nc2OC1(C)C | -13.2% | 3.15% | 10.6% | -16.4% | 17.8% | 3.75% |
| COc1ccccc1/C=C1\CCC(CCN(C)C)(C2=CCCC2)C1=O (centres undefined) | -3.05% | -11.8% | -27.5% | 11.1% | -17.7% | 24.4% |
| Cc1nc(-c2cc3c(ccc4ccccc43)oc2=O)cs1 | 21.5% | -8.85% | -4.45% | 25.8% | -4.4% | -21.5% |
| CCCCCCCCCCCCCCCCC/C(CC)=N/Nc1ccc([N+](=O)[O-])cc1[N+](=O)[O-] | -16.9% | 3.9% | -24.6% | -38.8% | -3.2% | -9.1% |
| CCCCCOC(=O)c1c(Cl)c(Cl)c(C(=O)OCCCCC)c(Cl)c1Cl | -18.2% | -39% | 0.85% | -6.85% | -6.5% | -9% |
| COC(=O)c1ccccc1C#CC#Cc1ccccc1C(=O)OC | -5.25% | -32.1% | 4.6% | 8.85% | -2.4% | -3.5% |
| CCC(=O)N1C(=O)C(C)C23c4ccccc4C(=O)N2CCCN13 (centres undefined) | 4.35% | -13.1% | -1.8% | 11.1% | 1.8% | 15.8% |
| Cc1ccccc1-[n+]1noc(N)n1 | 4.75% | 0.45% | -14.6% | 3.85% | -0.7% | 12.6% |
| CC(C)(C)/[N+]([O-])=C/C1(C2(/C=[N+](\[O-])C(C)(C)C)Cc3ccccc3C2=O)Cc2ccccc2C1=O (centres undefined) | 29.8% | 3.75% | 3.05% | 15.6% | 7.15% | 31.9% |
| CC1N=C(c2ccccc2)SC1C (centres undefined) | -14.2% | -18.4% | -24.9% | -49.4% | -11% | -38.3% |
| CC(Cc1ccccc1)NC(=O)c1ccncc1 (centres undefined) | 2.5% | 7.45% | -5.4% | -39.7% | -0.85% | 2% |
| COC1OC(COC(=O)c2ccc([N+](=O)[O-])cc2)C(SC#N)C1O (centres undefined) | 27.4% | 2.05% | 26.2% | -18.3% | -10.6% | 33.2% |
| CCOC(=O)/N=c1/nc(N(C)C)ss1 | -18.9% | -29.6% | 4.15% | -19.6% | -9.4% | -5.05% |
| COc1ccc(/C=C2\C(=O)N(C(=O)Cc3ccccc3)N=C2C)cc1OC | -20.3% | -20.2% | -59.1% | -16.8% | -12.4% | -42.6% |
| CCOC(=O)c1ccc(C=O)cc1 | 15.5% | -5.75% | -4.95% | 6.25% | -5.8% | -11.5% |
| CCCCCCCCCC1OCCCO1 | -14.3% | 0.15% | 12.2% | -0.1% | -4.5% | -16.3% |
| CCN1N=Nc2ccccc2NC1=O | 18.1% | 9.85% | 8.45% | 4.5% | -13.1% | -25.3% |
| COC(=O)/C=C/C(=O)N1CC(C)N(C(=O)/C=C/C(=O)OC)CC1C (centres undefined) | -8.45% | -3.55% | -9.2% | 37.4% | 1.45% | -14.4% |
| CCOC(=O)c1cc(C)[nH]n1 | -37.9% | -26.1% | -6.75% | -11.7% | -26.9% | 2.15% |

| Structure (SMILES) | growth inhibition [1] | growth inhibition [2] | growth inhibition [3] | growth inhibition [4] | growth inhibition [5] | growth inhibition [6] |
| --- | --- | --- | --- | --- | --- | --- |
| CS1(C)=NC(=O)c2cc([N+](=O)[O-])ccc2N=1 | 12.2% | 19.4% | 10.4% | -25.2% | 11.8% | 12.8% |
| NC(=S)NNC(=O)c1ccccc1 | -16.7% | -10.6% | -2.25% | 9.65% | 6.75% | -2.55% |
| CCCCCCCCCCCCCCCO | 0.45% | -20.4% | -2.45% | -7.35% | -7.25% | 8.4% |
| Cc1nc2cc([N+](=O)[O-])ccc2c(NCCCN(C)C)c1C | 6.6% | 8.35% | 7.25% | -1.45% | -3.5% | -39.6% |
| Cc1[nH]c(=O)nc(N/N=C/c2ccc(Cl)cc2)c1C(=O)Nc1ccc(Cl)cc1 | -5.35% | 16.4% | -3.9% | 1.65% | -34.4% | -12.5% |
| CC(=O)NCCc1ccc(Cl)c(Cl)c1 | 13.6% | -4.25% | -5.95% | -0.6% | 3.35% | -3.3% |
| Cc1ccc(-c2nc3ccccc3c(=O)o2)cc1 | 11.4% | -9.05% | -6.05% | -8.6% | 4.75% | 14.3% |
| Cc1ccc(CCCC(=O)O)c2ccc3ccccc3c12 | 4.15% | 2.4% | 8.6% | -9.4% | 4.3% | 3.55% |
| NC(CSCc1ccccc1)P(=O)(O)O (centres undefined) | 8.35% | 0.55% | 0.2% | -7.45% | -2.45% | -1.55% |
| CCCCn1cnc2c(SCCNC(=O)N(C)N=O)ncnc21 | 6.3% | -8.25% | 10.3% | -45.3% | 3.5% | -2.05% |
| CCCCOCCOCCOS(=O)(=O)c1ccc(C)cc1 | 11.1% | 1.6% | 12.6% | 5% | 10.2% | 13.9% |
| COc1ccc(/C=N/N2CCN(/N=C/c3ccc(OC)c(OC)c3)CC2)cc1OC | 22.9% | 0.65% | 3.25% | 19.1% | -1.75% | 1.15% |
| CSc1nc(NN)c([N+](=O)[O-])c(SC)n1 | -7.55% | -0.7% | 1.2% | -2.65% | -14.5% | 15.6% |
| CC(C)=CCCc1ccc2c(c1)C(=O)c1cc3c(cc1C2=O)OCO3 | -13.9% | 15.1% | 21.1% | 9.6% | 10.6% | -2.1% |
| O=C(N/N=C\c1cccc(O)c1)c1ccncc1 | 1.75% | 11.9% | -37.5% | -19.4% | 3% | -1.05% |
| CCCCC(N)CSSCC(N)CCCC (centres undefined) | -20.8% | -44% | -23.3% | -20.1% | -50.6% | -35.6% |
| CCOC(=O)N1CCN(C(=S)N/N=C(\C)c2cnccn2)CC1 | 99.3% (active) | 99.5% (active) | 99.5% (active) | 99.5% (active) | 99.5% (active) | 99.3% (active) |
| CC1C(=O)OC2CC[N+]3(C(=O)C(F)(F)F)CC4OC4(COC(=O)C(C)(O)C1(C)O)C23 (centres undefined) | -13.2% | -32% | -12.8% | 2.2% | 0.65% | -8.9% |
| COC1OC2COC(C)(c3ccccc3)OC2C(O)C1[NH-].COC1OC2COC(C)(c3ccccc3)OC2C(O)C1[NH-].[Cl][Pt+2][Cl] (centres undefined) | -0.25% | -2.7% | -7.8% | -25.3% | -3.05% | 35.4% |
